Test results from PubChem BioAssay AID652067 (The Scripps Research Institute Molecular Screening Center, 2013).
The whole screen tested about 370,000 compounds, of which about 5,400 (1.5%) were called active. The full list was thinned out, with actives kept by preference. Values without a mark were called inactive.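 Rule for the calls: active = activation above the mean of all tested compounds plus 3 SD (cut at about 5.5% in these data); inactive = the rest.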

system: DAF-12 nuclear receptor (Haemonchus contortus); assay: H. contortus DAF-12 nuclear receptor activators, primary screen, cell-based, luminescence, HEK293, lit1-tk-luc reporter (AID 652067); details: HEK293 hcDAF-12 lit1-tk-luc reporter, at 6.8 µM, stronger effect = higher value, 0% DMSO, 100% Δ7-dafachronic acid;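 note: 100% = response to 3 µM Δ7-dafachronic acid high control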

Compound	activation
FC(F)(F)c1cccc(NC(=S)OC2CCC23CCC(c2ccccc2)CC3)c1 (stereo unspecified)	-0.73%
O=C(c1ccco1)N1CCN(C(=O)c2cc(-c3ccccc3F)no2)CC1	0.36%
CC1(C)N=C(N)NC(Nc2ccc(Cl)cc2)=N1	0.62%
Cc1ccc(C2Nc3cccc4cccc(c34)N2)cc1	6.38% (active)
CCN1CCN(C(=O)C2(NC(=O)Nc3cccc(F)c3)CCCCC2)CC1	-1.58%
O=C(O)CSc1nccc2ccccc12	0.9%
CCOc1cccc(/C=C/c2ccc3ccccc3n2)c1OC(C)=O	6.5% (active)
Cc1cccc(-c2nc3ccccc3c(=O)n2NC(=O)Cc2ccc(Cl)cc2)c1	6.73% (active)
O=C(Nn1c(-c2ccc(Cl)cc2)nc2ccccc2c1=O)c1cccnc1Cl	0.57%
CCN1C(=O)N[C@@H]2C[C@H](C(=O)N3CCCC3)[C@H](C)[C@H](c3ccccc3)C[C@@H]21	0.19%
Fc1ccc2nc(COCc3nc4ccc(F)cc4[nH]3)[nH]c2c1	-1.16%
c1ccc(C2CNCc3c2ccc2ccccc32)cc1 (stereo unspecified)	6.29% (active)
COC(=O)C1(C)NC(c2ccccc2OC)C2C(=O)N(c3ccccc3)C(=O)C21 (stereo unspecified)	-2.14%
COC(=O)[C@]12C[C@H](CC(=O)N3CCOCC3)C(=O)N(Cc3ccc(Cl)cc3Cl)C1=C[C@H](C(C)C)O[C@@H]2C1CC1	-0.53%
O=C(c1cc2ccccc2o1)N1CCN(Cc2ccccc2)CC1	-2.1%
O=C(NCc1cccs1)C1CCN(S(=O)(=O)c2ccccc2[N+](=O)[O-])CC1	-1.15%
COc1ccc(-n2c(SCC(=O)Nc3ccccc3-c3ccccc3)nnc2-c2cccnc2)cc1	-2.71%
COc1ccc(C=C(C#N)C#N)c(CSc2ccccn2)c1	-0.83%
O=C(O)c1ccccc1-c1ccccc1C(=O)NCCc1ccccc1	-1.14%
COc1ccc(C(=O)OCCN(C)C2CN(Cc3cn(Cc4cccc(C)c4)nn3)S(=O)(=O)C2)cc1OC (stereo unspecified)	-2.89%
COc1ccc2c(C(C)c3ccc(N)cc3)cn(C)c2c1 (stereo unspecified)	-0.33%
CCSC1(SCC)N=C(N)C2(C#N)C(c3ccccc3)NC(C)=CC12C#N (stereo unspecified)	-0.75%
Cc1ccnc(NC(=O)CCCOc2ccccc2)c1	2.54%

Compound	activation
O=C(Cn1cnc([N+](=O)[O-])n1)NCCc1ccccc1	1.32%
O=S1(=O)c2ccc(Br)cc2-n2nncc2CN1Cc1cccc(Cl)c1	0.57%
CC1CCCN(c2cccc3c2S(=O)(=O)N(Cc2ccc(F)cc2)[C@@H](C)[C@H](c2ccccc2)O3)C1 (stereo partly specified)	-1.13%
Brc1ccc2nc(N3CCCC3)sc2c1	9.08% (active)
CCOC(=O)C1CCN(C(=O)C(C)(C)NC(=O)Nc2ccccc2Cl)CC1	-0.1%
C[C@@H](CN1C2=NC[C@@H](Cc3ccccc3)N2C[C@H]1Cc1ccc(O)cc1)NC(=O)CCC1CCCCC1	-1.42%
COC(=O)C1=C(C)NC(=S)NC1c1ccc(OC)cc1 (stereo unspecified)	-0.46%
O=C(O)CN1c2cccc3cccc(c23)S1(=O)=O	7.97% (active)
c1cnc(N2CCN(c3ccc4ccccc4n3)CC2)nc1	9.72% (active)
Cc1ccccc1NC(=O)Cn1nnc(-c2ccccc2F)n1	1.07%
CCOC(=O)c1cnn(Cc2ccccc2Cl)c1N	1.1%
COc1ccc(CN2C/C(=C/c3ccccc3)N3C(=O)C[C@@H](c4ccccc4)N=C23)c(OC)c1	-1.56%
COc1ccc(-c2cc(=O)oc3cc(OCC(=O)N[C@@H](Cc4c[nH]c5ccccc45)C(=O)O)ccc23)cc1	4.41%
CS(=O)(=O)Nc1ccccc1C(=O)OCC(=O)NC1CC1	0.83%
Cc1csc(NC(=O)Nc2ccccc2[N+](=O)[O-])n1	13.9% (active)
COc1ccc(C(=O)COC(=O)c2ccc3ccccc3n2)cc1	0.42%
CCn1c(SCC(C)=O)nc2sc3c(c2c1=O)CCCC3	-0.57%
O=C(COC(=O)c1ccccn1)NNC(=O)c1ccc(Br)cc1	-2.22%
COc1ccc([C@H]2OC(=O)C[C@H]2C(=O)N2CCN(c3ccccc3F)CC2)cc1OC	-0.81%
Cc1c(C(=O)NC2CCCCC2)oc2ccccc12	-0.82%
CC(C)C(=O)Nc1c(C(=O)c2ccc(F)cc2)oc2ccccc12	-1.93%
CN1CCN(CCNC(=O)Nc2ccccc2[N+](=O)[O-])CC1	-0.05%
N#Cc1c(C(F)(F)F)cc(-c2ccc(Cl)cc2)nc1SCC(=O)O	6.47% (active)

Compound	activation
C=CCN1[C@H](CC(C)C)COc2cccc(N3CCCC3)c2S1(=O)=O	1.33%
Cc1ccc(OCc2nnc(SC3CCc4ccccc4C3=O)n2C)cc1 (stereo unspecified)	1.15%
Cc1cccc(NC(=O)Nc2ccc3c(c2)OCO3)n1	8.33% (active)
COc1ccc(CC(=O)NCc2nnc(SCC(=O)Nc3nccs3)n2C)cc1	-1.09%
N#Cc1nc(N)nc(N(c2ccccc2)c2ccccc2)n1	-1.6%
CC(C)CNc1cccc2c1S(=O)(=O)N[C@H](CC(C)C)CO2	-1.3%
CC(C)[C@@H](C)/C=C/[C@@H](C)[C@H]1CC[C@@H]2[C@]1(C)CCC1[C@]23C=C[C@]2(C[C@@H](O)CC[C@]12C)N(c1ccc([N+](=O)[O-])cn1)O3 (stereo partly specified)	-0.59%
Cc1cc(NCCc2c[nH]c3ccccc23)ccc1Oc1cccnc1	-1.55%
O=C(CSc1nnc(COc2ccccc2)n1-c1ccc(Cl)cc1)Nc1ccc2c(c1)OCO2	-0.19%
CN(CCc1ccccc1)C(=O)Cn1nc(-c2ccccc2)ccc1=O	-1.21%
COc1ccc2oc(N)c(C=O)c(=O)c2c1	-0.56%
O=c1c2ccccc2nc2n1C(CSc1ccc(Cl)cc1)CN2 (stereo unspecified)	2.36%
CCc1ccc(C2=CC(=O)CC(C)(C)C2=O)cc1	1.24%
CCS(=O)(=O)c1ccc(-c2cccc(NC(=O)c3ccc(Br)o3)c2)nn1	1.53%
Nc1nc2c(ncn2[C@@H]2O[C@H](C(=O)N[C@@H](Cc3ccccc3)C(=O)NCc3ccccc3)[C@@H](O)[C@H]2O)c(=O)[nH]1	1.55%
Cn1c(SCC(=O)c2ccccc2)ncc(C(=O)Nc2ccc(F)cc2)c1=O	0.15%
O=C(NCc1ccccc1)[C@@H]1CCCN1C(=O)[C@@H](NS(=O)(=O)c1ccc(F)cc1F)C1CCCCC1	-1.11%
Oc1ccccc1-c1cc(-c2ccc(Cl)cc2)n[nH]1	20.9% (active)
COc1ccc(CCNC(=O)CSc2nc3c([nH]2)c(=O)n(C)c(=O)n3C)cc1	-0.84%
CN1CCCc2nc(-c3ccccc3)ccc21	-0.45%
Cc1noc(C)c1/C=N/Nc1ccc2ccccc2n1	7.4% (active)
COc1ccccc1CCn1cnc(-c2ccccc2)c1C(C)C	0.67%
COc1cccc(-c2nc(CS(=O)(=O)CC(=O)NCCc3ccc(OC)c(OC)c3)c(C)o2)c1	-1.4%

Compound	activation
O=C(Nc1ccc2ccccc2c1)Nc1ccc2snnc2c1	-0.5%
O=C(NCCc1csc(-c2ccccc2)n1)c1ccccc1F	-1.62%
Cc1cccc2c1N(CCOc1ccccc1)C(=O)C2=O	-2.22%
CN1CCN(c2ccc(NC(=O)c3ccc4c(c3)OCCO4)cc2Cl)CC1	6.55% (active)
Nc1cc(=O)c2[nH]cnc2[nH]1	-0.07%
O=C(/C=C/c1cccs1)NCc1cccnc1	-0.87%
CN1CCc2ccccc2C1Cc1ccccc1NC(=O)c1sc2ccccc2c1Cl (stereo unspecified)	6.57% (active)
O=C(C(=O)N1CCC(CNS(=O)(=O)Cc2ccccc2)CC1)c1cc2ccccc2o1	-0.72%
Cc1cc(N=Nc2ccc3ccccc3c2)ccc1O	9.93% (active)
O=C(Nc1ccn(Cc2ccccc2)n1)c1cccc(F)c1	8.2% (active)
O=C(Nc1cccnc1Cl)c1cc(-c2ccccc2O)on1	6.07% (active)
Cc1ccc(NC(=O)c2ccc(Cl)nc2)cc1S(=O)(=O)N1CCOCC1	-0.39%
Cc1cccc(N2CCN(Cc3c(C)n(C)n(-c4ccccc4)c3=O)CC2)c1C	-2.12%
CN(Cc1ccccc1Cl)C(=O)C1CCC(=O)N(CCc2cccc(F)c2)C1 (stereo unspecified)	-0.75%
Cc1ccnc(N2C(=O)c3ccc([N+](=O)[O-])cc3C2=O)c1	-1.07%
O=C(c1ccncc1)N1CC[C@H]2[C@H](CCCN2Cc2ccc(F)cc2)C1	-1.38%
COP(=O)(O)CNC(=O)OCc1ccccc1	-1.19%
CC(=O)Nc1ccc(-c2nc3ccccc3o2)cc1	6.08% (active)
CCOC(=O)c1cccc(NC(=O)CN(C)S(=O)(=O)c2ccc(-c3cocn3)s2)c1	-1.38%
O=C(CN1C(=O)c2ccccc2S1(=O)=O)N1CCc2ccccc21	-5.07%
Cc1ccc(NN=Nc2nc3c([nH]2)c(=O)n(C)c(=O)n3C)cc1	9.25% (active)
Cc1ccccc1NC(=O)COC(=O)c1ccc(Sc2ncn[nH]2)c([N+](=O)[O-])c1	0.06%
